The whole screen tested about 39,000 compounds, of which about 3,300 (8.5%) were called active. Shown is part of a subset that was picked to be rich in actives.
These molecules were tested on HepG2 (assay: cytotoxicity call (relative viability < 0.9)). Settings: 10 µM.
With `COc1cccc(S(=O)(=O)N(C)C[C@H]2Oc3ncc(C#CCN(C)C)cc3C(=O)N([C@H](C)CO)C[C@@H]2C)c1` the cytotoxicity call was “inactive”.
With `C[C@@H]1CN([C@@H](C)CO)C(=O)c2cc(NC(=O)Nc3ccc4c(c3)OCO4)ccc2O[C@H]1CN(C)Cc1ccc(Oc2ccccc2)cc1` the cytotoxicity call was “inactive”.
`COc1ccc(CN(C)C[C@@H]2Oc3ccc(NC(=O)Nc4cccc5ccccc45)cc3C(=O)N([C@@H](C)CO)C[C@@H]2C)cc1` was tested, and the cytotoxicity call was “inactive”.
With `COc1ccc(S(=O)(=O)N(C)C[C@@H]2Oc3ccc(NC(=O)c4ccncc4)cc3CC(=O)N([C@H](C)CO)C[C@@H]2C)cc1` the cytotoxicity call was “inactive”.
In the case of `C[C@H]1CN([C@@H](C)CO)C(=O)c2c(c3ccccc3n2C)-c2ccccc2CO[C@@H]1CN(C)Cc1cccc(O)c1`, the cytotoxicity call is reported as “inactive”.
For `Cc1noc(C)c1NC(=O)N(C)C[C@@H]1Oc2ccc(NC(=O)CCN3CCOCC3)cc2CC(=O)N([C@H](C)CO)C[C@@H]1C`, the cytotoxicity call was “inactive”.
In the case of `COC(=O)c1c(CC[C@@H](CO)NC(=O)N2CCC[C@H]2Cn2cc(Cc3ccccc3)nn2)oc(C(C)=O)c1C(=O)OC`, the cytotoxicity call is reported as “inactive”.
With `COc1cc([C@@H]2c3cc4c(cc3[C@@H](O[C@@H]3O[C@@H]5CO[C@@H](C)O[C@H]5[C@H](O)[C@H]3O)[C@H]3COC(=O)[C@H]23)OCO4)cc(OC)c1O` the cytotoxicity call was “active”.
`CCCCCCO[C@H](C)c1c(c/2[nH]c1/C=C/1\N=C(/C=C/3\NC4=C(CC(=O)C4=C3C)C3=N/C(=C2)[C@@H](C)[C@@H]3CCC(=O)O)C(=C1C)CC)C` was tested, and the cytotoxicity call was “active”.
For `C[C@H]1CN([C@@H](C)CO)C(=O)c2cccc(NC(=O)Nc3ccc(C(F)(F)F)cc3)c2O[C@H]1CN(C)Cc1ccc(-c2ccccc2)cc1`, the cytotoxicity call was “inactive”.
`Cc1ccc(S(=O)(=O)N(C)C[C@@H]2Oc3ncc(C#CC4(O)CCCC4)cc3C(=O)N([C@@H](C)CO)C[C@H]2C)cc1` was tested, and the cytotoxicity call was “inactive”.
In the case of `CC(C)CC#Cc1ccc2c(c1)O[C@@H](CN(C)C(=O)C1CCOCC1)[C@H](C)CN([C@@H](C)CO)S2(=O)=O`, the cytotoxicity call is reported as “inactive”.
For `C[C@@H]1CCCCO[C@@H](CN(C)C(=O)C2CCCCC2)[C@H](C)CN([C@@H](C)CO)C(=O)c2cc(NC(=O)Nc3ccc(C(F)(F)F)cc3)ccc2O1`, the cytotoxicity call was “active”.
`Cc1ccc(S[C@]2(C(=O)NCCCN(C)C)CC(=O)N(C3Cc4ccccc4C3)[C@@H]2c2ccc(CO)cc2I)cc1` was tested, and the cytotoxicity call was “inactive”.
In the case of `NS(=O)(=O)C#Cc1ccccc1`, the cytotoxicity call is reported as “active”.
`COc1cccc(-c2cn(CC[C@@H]3CC[C@@H](NS(=O)(=O)c4ccccc4Cl)[C@H](CO)O3)nn2)c1` was tested, and the cytotoxicity call was “inactive”.
`CN[C@@H]1[C@@H](O)[C@@H](O[C@@H]2[C@@H](O)[C@H](O[C@H]3O[C@H]([C@@H](C)NC)CC[C@H]3N)[C@@H](N)C[C@H]2N)OC[C@]1(C)O` was tested, and the cytotoxicity call was “inactive”.
For `COc1ccc(S(=O)(=O)Nc2ccc3c(c2)C(=O)N([C@@H](C)CO)C[C@@H](C)[C@@H](CN(C)CC2CCCCC2)OCCCC[C@H](C)O3)cc1`, the cytotoxicity call was “active”.
For `COc1ccc(CN(C)C[C@@H]2OCCCC[C@@H](C)Oc3ccc(NC(=O)C4CCCCC4)cc3C(=O)N([C@H](C)CO)C[C@@H]2C)cc1`, the cytotoxicity call was “inactive”.
For `COCC(=O)Nc1ccc2c(c1)C(=O)N(C)C[C@H](OC)[C@H](C)CN(Cc1cccc(F)c1)[C@@H](C)CO2`, the cytotoxicity call was “inactive”.
With `C[C@@H]1CN([C@@H](C)CO)C(=O)Cc2cc(NC(=O)Nc3cccc4ccccc34)ccc2O[C@@H]1CN(C)Cc1ccc(Oc2ccccc2)cc1` the cytotoxicity call was “inactive”.
For `Cc1ccc(S(=O)(=O)N(C)C[C@H]2Oc3ccc(NC(=O)Nc4ccc(C(F)(F)F)cc4)cc3CC(=O)N([C@@H](C)CO)C[C@H]2C)cc1`, the cytotoxicity call was “active”.
With `C[C@@H]1CN([C@@H](C)CO)C(=O)c2cc(NC(=O)Nc3cccc4ccccc34)ccc2O[C@H]1CN(C)C(=O)Nc1cccc2ccccc12` the cytotoxicity call was “inactive”.
With `C[C@H]1CN([C@@H](C)CO)S(=O)(=O)c2ccc(-c3ccncc3)cc2O[C@H]1CN(C)S(=O)(=O)c1ccccc1F` the cytotoxicity call was “inactive”.
With `COc1ccc(S(=O)(=O)Nc2cccc3c2O[C@H](CN(C)C(=O)NC(C)C)[C@H](C)CN([C@@H](C)CO)C3=O)cc1` the cytotoxicity call was “inactive”.
With `Cc1ccc(S(=O)(=O)N(C)C[C@H]2OCCCC[C@H](C)Oc3ccc(NC(=O)Nc4ccc(C(F)(F)F)cc4)cc3C(=O)N([C@@H](C)CO)C[C@@H]2C)cc1` the cytotoxicity call was “inactive”.
`C[C@H](CO)N1C[C@H](C)[C@@H](CN(C)Cc2ccc3c(c2)OCO3)OCCCC[C@H](C)Oc2ccc(NS(=O)(=O)c3ccc(Cl)cc3)cc2C1=O` was tested, and the cytotoxicity call was “inactive”.
In the case of `COc1cc(N2CCC(O)CC2)ccc1Nc1cc(Nc2ccccc2S(=O)(=O)C(C)C)c2cc[nH]c2n1`, the cytotoxicity call is reported as “inactive”.
For `COc1ccc(NC(=O)Nc2ccc3c(c2)[C@H]2C[C@@H](CC(=O)N4CCN(C)CC4)O[C@H](CO)[C@H]2O3)cc1`, the cytotoxicity call was “inactive”.
For `CN(C)CC(=O)N[C@@H]1C=C[C@@H](CC(=O)NCCN2CCCCC2)O[C@H]1CO`, the cytotoxicity call was “inactive”.
In the case of `COC(=O)[C@@H]1[C@@H](CO)[C@@H]2Cn3c(cccc3=O)[C@@H]2N1C(=O)C1CC1`, the cytotoxicity call is reported as “inactive”.
For `C[C@H]1CN([C@@H](C)CO)C(=O)Cc2cc(NC(=O)Cc3ccccc3)ccc2O[C@H]1CN(C)Cc1ccc(C(F)(F)F)cc1`, the cytotoxicity call was “inactive”.
In the case of `CC(=O)Nc1nonc1N1CCCC1=O`, the cytotoxicity call is reported as “inactive”.
With `COc1cccc(S(=O)(=O)N[C@H]2C=C[C@H](CC(=O)NC3CCC3)O[C@@H]2CO)c1` the cytotoxicity call was “inactive”.
With `COCC(=O)N1C[C@H](C)[C@H](OC)CN(C)C(=O)c2ccc(NC(=O)c3ccc(OC)cc3)cc2OC[C@H]1C` the cytotoxicity call was “inactive”.
In the case of `NC(=O)CN1CCCCCC1=O`, the cytotoxicity call is reported as “inactive”.
For `CC(C)NC(=O)N(C)C[C@H]1Oc2ccc(NC(=O)CCCN(C)C)cc2CC(=O)N([C@@H](C)CO)C[C@@H]1C`, the cytotoxicity call was “inactive”.
With `COc1ccc(NC(=O)N2CCCCN3[C@H](CN(C)C(C)=O)[C@H](c4ccc(C#Cc5ccccc5)cc4)[C@@H]3C2)cc1` the cytotoxicity call was “active”.
`Cc1csc2sc(COC(=O)Nc3ccccc3)c(C)c12` was tested, and the cytotoxicity call was “inactive”.
In the case of `Cc1ccc(S(=O)(=O)Nc2ccc3c(c2)C(=O)N([C@H](C)CO)C[C@@H](C)[C@@H](CN(C)Cc2ccc(Cl)c(Cl)c2)O3)cc1`, the cytotoxicity call is reported as “active”.
In the case of `Cc1noc(C)c1NC(=O)Nc1ccc2c(c1)C(=O)N([C@H](C)CO)C[C@H](C)[C@@H](CN(C)S(=O)(=O)c1ccc(F)cc1)OCCCC[C@@H](C)O2`, the cytotoxicity call is reported as “inactive”.
For `C[C@@H]1CN([C@@H](C)CO)C(=O)Cc2cc(NC(=O)Cc3ccccc3)ccc2O[C@H]1CN(C)C(=O)Nc1cccc2ccccc12`, the cytotoxicity call was “inactive”.
For `C[C@@H]1CN([C@@H](C)CO)C(=O)c2cc(NC(=O)Cc3ccccc3)ccc2O[C@@H](C)CCCCO[C@@H]1CN(C)S(=O)(=O)c1ccc(Cl)cc1`, the cytotoxicity call was “inactive”.
`COc1ccc(S(=O)(=O)Nc2ccc3c(c2)C(=O)N([C@@H](C)CO)C[C@@H](C)[C@H](CN(C)CC2CCCCC2)OCCCC[C@@H](C)O3)cc1` was tested, and the cytotoxicity call was “inactive”.
For `Cc1ccc(S(=O)(=O)Nc2ccc3c(c2)C(=O)N([C@H](C)CO)C[C@@H](C)[C@H](CN(C)Cc2ccc(Cl)c(Cl)c2)O3)cc1`, the cytotoxicity call was “inactive”.
In the case of `COc1ccc(S(=O)(=O)N(C)C[C@H]2Oc3ccc(NS(=O)(=O)c4cn(C)cn4)cc3CC(=O)N([C@H](C)CO)C[C@H]2C)cc1`, the cytotoxicity call is reported as “inactive”.
`C[C@H]1CCCCO[C@H](CN(C)CC2CCCCC2)[C@@H](C)CN([C@@H](C)CO)C(=O)c2cc(NC(=O)c3ccccc3)ccc2O1` was tested, and the cytotoxicity call was “inactive”.
With `CC(C)NC(=O)N(C)C[C@@H]1Oc2ncc(-c3ccc(C(=O)N(C)C)cc3)cc2C(=O)N([C@H](C)CO)C[C@H]1C` the cytotoxicity call was “inactive”.
`C[N+](C)(C)CCCC[C@@H]1NC(=O)[C@@H]2C[C@H](C(=O)NCCCCCCNC(=O)CS)[C@H](c3ccc(O)cc3)N2C1=O` was tested, and the cytotoxicity call was “inactive”.
In the case of `C[C@H](CO)N1C[C@H](C)[C@H](CN(C)S(=O)(=O)c2ccc(F)cc2)Oc2ccc(NS(C)(=O)=O)cc2C1=O`, the cytotoxicity call is reported as “inactive”.
For `C[C@H]1CCCCO[C@H](CN(C)Cc2ccc3c(c2)OCO3)[C@@H](C)CN([C@@H](C)CO)C(=O)c2cc(NC(=O)Nc3ccc(C(F)(F)F)cc3)ccc2O1`, the cytotoxicity call was “active”.
With `COc1ccc(CN2C[C@@H](C)[C@H](OC)CN(C)C(=O)c3ccc(NC(=O)c4nc5ccccc5s4)cc3OC[C@@H]2C)cc1` the cytotoxicity call was “inactive”.
For `C=CCOC(=O)[C@@H]1[C@H]2C(=O)O[C@H](c3ccccc3)[C@H](c3ccccc3)N2[C@H](c2ccc(OCCOC(=O)[C@H]3C[C@H]4C(=O)NCC(=O)N4[C@H]3c3ccc(O)cc3)cc2)[C@@]12C(=O)Nc1ccc(I)cc12`, the cytotoxicity call was “inactive”.
`C[C@H](NC(=O)C[C@@H]1C[C@@H]2c3cc(NC(=O)Nc4ccc(C(F)(F)F)cc4)ccc3O[C@@H]2[C@@H](CO)O1)c1ccccc1` was tested, and the cytotoxicity call was “active”.
With `C[C@H](CO)N1C[C@H](C)[C@@H](CN(C)C(=O)CCC(F)(F)F)OCc2ccccc2-c2c(n(C)c3ccccc23)C1=O` the cytotoxicity call was “inactive”.
In the case of `C[C@@H]1CN([C@@H](C)CO)C(=O)Cc2cc(NC(=O)Nc3ccc(C(F)(F)F)cc3)ccc2O[C@H]1CN(C)S(=O)(=O)c1ccc(Cl)cc1`, the cytotoxicity call is reported as “inactive”.
In the case of `C[C@@H]1CN([C@@H](C)CO)C(=O)Cc2cc(NC(=O)CCC(F)(F)F)ccc2O[C@H]1CN(C)Cc1ccc(Cl)c(Cl)c1`, the cytotoxicity call is reported as “active”.
With `C[C@@H]1CN([C@@H](C)CO)C(=O)c2cc(NC(=O)NC3CCCCC3)ccc2O[C@@H](C)CCCCO[C@@H]1CN(C)S(=O)(=O)c1ccc(Cl)cc1` the cytotoxicity call was “inactive”.
For `CN[C@H]1[C@@H](O[C@H]2[C@@H](O[C@H]3[C@@H](O)[C@@H](O)[C@@H](NC(=N)N)[C@@H](O)[C@@H]3NC(=N)N)O[C@@H](C)[C@@]2(O)C=O)O[C@@H](CO)[C@@H](O)[C@@H]1O.CN[C@H]1[C@@H](O[C@H]2[C@@H](O[C@H]3[C@@H](O)[C@@H](O)[C@@H](NC(=N)N)[C@@H](O)[C@@H]3NC(=N)N)O[C@@H](C)[C@@]2(O)C=O)O[C@@H](CO)[C@@H](O)[C@@H]1O.O=S(=O)(O)O.O=S(=O)(O)O.O=S(=O)(O)O`, the cytotoxicity call was “inactive”.
With `C[C@H](CO)N1C[C@H](C)[C@H](CN(C)Cc2ccc(Cl)c(Cl)c2)Oc2ccc(NC(=O)C3CCCCC3)cc2CC1=O` the cytotoxicity call was “inactive”.
For `O[C@@H]1[C@@H](O)[C@H](Nc2ccccc2)OC[C@H]1O`, the cytotoxicity call was “inactive”.

Reference: the antibiotic and cytotoxicity screens of Wong et al. (2023)
